Source: PubChem BioAssay
A selection: hits, their analogues and other compounds. The true share with any hit is near 4.2%.
AHR activator = human AHR activation; 320,000 compounds, 2.5% hits; activation, % at 5 µM; AHR-responsive luciferase reporter cells, luminescence; P35869; in the data active means activation above about 47%;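 further: 0% = vehicle wells and 100% = reference agonist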
Target sequence (P35869 whole entry, looked up): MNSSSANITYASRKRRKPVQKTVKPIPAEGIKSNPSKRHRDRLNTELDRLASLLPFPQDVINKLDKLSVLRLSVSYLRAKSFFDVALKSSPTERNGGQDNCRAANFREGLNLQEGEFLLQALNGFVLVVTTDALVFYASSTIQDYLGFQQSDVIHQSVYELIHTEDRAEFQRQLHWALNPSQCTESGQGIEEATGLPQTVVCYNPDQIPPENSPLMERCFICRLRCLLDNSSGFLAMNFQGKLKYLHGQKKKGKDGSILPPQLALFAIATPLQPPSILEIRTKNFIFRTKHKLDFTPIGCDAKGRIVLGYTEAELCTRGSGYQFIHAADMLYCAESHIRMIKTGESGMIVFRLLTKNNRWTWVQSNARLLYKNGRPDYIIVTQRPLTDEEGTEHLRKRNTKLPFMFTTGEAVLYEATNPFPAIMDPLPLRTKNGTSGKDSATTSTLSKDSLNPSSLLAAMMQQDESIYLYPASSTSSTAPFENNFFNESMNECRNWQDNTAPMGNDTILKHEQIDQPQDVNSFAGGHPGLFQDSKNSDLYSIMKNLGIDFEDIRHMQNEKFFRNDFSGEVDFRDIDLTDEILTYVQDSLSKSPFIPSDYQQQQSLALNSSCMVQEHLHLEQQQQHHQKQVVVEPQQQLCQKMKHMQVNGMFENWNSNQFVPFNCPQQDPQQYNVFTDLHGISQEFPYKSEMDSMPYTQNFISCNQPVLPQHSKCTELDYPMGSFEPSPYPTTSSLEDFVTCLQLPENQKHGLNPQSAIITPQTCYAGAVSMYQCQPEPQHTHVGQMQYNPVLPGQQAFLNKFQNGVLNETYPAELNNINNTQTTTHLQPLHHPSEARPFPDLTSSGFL
Wnt act = activators of Wnt/beta-catenin signaling. Wnt/beta-catenin reporter cell assay, activator, plate reader. 300,000 compounds, 1.2% hits. activation, % at 9.35 µM; in the data active means activation above about 30%, passing the limit was not always enough; inconclusive means no clear call, values can overlap the other calls;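 further: 0% = neutral control wells and 100% = positive control wells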
MITF TRPM1 HTS = MITF TRPM1 promoter activation in melanoma cells | SK-MEL-5 TRPM1-promoter luciferase, 24 h; % of positive control, neutral wells = 0 | activation, % at 12.5 µM | 300,000 compounds, 0.75% hits;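 active means mean activation of at least 80% with every replicate also reaching 80%; inconclusive means mean reaches 80% but some replicate falls short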;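 further: 0% = neutral control wells and 100% = parthenolide positive control wells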
GAA850 FXN act = frataxin GAA850 promoter activation; HEK293 lucGAA850 FXN promoter luciferase reporter, 24 h; percent of 10 µM SAHA response; activation, % at 6 µM; 360,000 compounds, 0.56% hits; AID 540364;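 active means activation above the average of all compounds screened plus 3 SD, cutoff fixed separately per campaign, cut at about 7.5% in these data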;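 further: 0% = DMSO wells and 100% = 10 µM SAHA wells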
esBAF inh = SWI/SNF esBAF complex inhibition. AID 602393. mouse ES cells, Bmi1-luciferase knock-in reporter, 24 h; 100% = twice the neutral-well signal. 350,000 compounds, 2% hits. reporter increase, % at 12.5 µM; in the data active means activation above about 40%; inconclusive means no clear call, values can overlap the other calls;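 further: 0% = median of the plate's neutral control wells and 100% = double that signal; a rise in the Bmi1 reporter signal indicates esBAF inhibition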
Starred values were filed as active, the others as inactive; ? = inconclusive; . = no result shown.

SMILES	AHR activator	Wnt act	MITF TRPM1 HTS	GAA850 FXN act	esBAF inh
COc1ccc(Nc2cc(C(=O)N3CCc4ccccc4C3)c3ccccc3n2)c(OC)c1	55.4*	1.7	-7.2	-1.3	15.0
Cc1ccsc1/C=N\NC(=O)c1cc(C(C)(C)C)[nH]n1	20.8	24.7	53.5	4.9	.
C[C@H](CO)N1C[C@H](C)[C@H](CN(C)C(=O)CCN2CCCCC2)Oc2ncc(C#CCN(C)C)cc2C1=O	.	.	.	.	2.8
OC1CCC(Nc2ccn3nc(-c4cccc(Cl)c4)cc3n2)CC1 (configuration not stated)	.	1.3	.	-0.1	?
C[C@H](CO)N1C[C@H](C)[C@@H](CN(C)S(=O)(=O)c2ccc(F)cc2)OCCCC[C@H](C)Oc2ccc(NS(=O)(=O)c3ccccc3)cc2C1=O	.	.	.	.	-6.6
O=C1NC[C@H](c2ccccc2)OC(=O)[C@@H](Cc2ccc(F)cc2)C/C=C\C[C@H]1CC(=O)N(CCO)Cc1ccccc1	-0.9	5.9	-19.9	-10.5	44.5*
O=C(Nc1ccon1)c1ccc(OC2CCCC2)cc1	5.5	46.2*	?	6.0	.
CC(=O)Nc1ccc2nc(-c3cccn3C)[nH]c2c1	23.0	8.2	.	3.9	51.2*
CN(CCCC1CCCC1)C(=O)CCc1nnc(-c2ccccc2)o1	11.5	9.8	78.6	5.4	83.6*
Cc1cc(OCCCCCn2ccnc2)cc(C)c1Cl	54.7*	-3.9	-12.8	0.0	.
COc1ccc(NC(=O)Nc2ccc3c(c2)CC(=O)N([C@H](C)CO)C[C@H](C)[C@@H](CN(C)C(=O)Nc2ccc(F)cc2)O3)cc1	.	.	.	.	-1.4
COc1ccccc1NC(=O)Cn1nnc(C(=O)Nc2ccccc2)c1N	11.2	-0.6	-13.4	-3.3	-2.8
COc1ccc(C2=NN(C(=O)CCC(=O)O)C(c3cccs3)C2)cc1 (configuration not stated)	1.0	-0.2	-7.8	2.6	.
Cc1noc(C)c1NC(=O)N(C)C[C@@H]1Oc2ncc(C#CC3CC3)cc2C(=O)N([C@@H](C)CO)C[C@H]1C	.	.	.	.	51.6*
CC(C)(C)c1cc(NCCCn2ccnc2)n2ncc(-c3ccc(Cl)cc3)c2n1	31.2	.	64.7	-1.3	27.0
CN1CCN(C(=O)C[C@@H]2CC[C@@H]3[C@H](COC[C@H](O)CN3C(=O)C3CCOCC3)O2)CC1	.	.	.	.	-5.7
C[C@@H]1CN([C@H](C)CO)C(=O)c2cccc(NS(C)(=O)=O)c2O[C@@H]1CN(C)Cc1ccncc1	.	.	.	.	0.6
CC(=O)c1cccc(NC(=S)NC(=O)c2ccc(C)cc2Cl)c1	12.1	.	28.5	3.4	59.6*
Cc1cccc(N/N=C/c2ccc(O)c(O)c2O)c1	15.5	0.2	0.1	1.6	.
Cc1ccc(C(=O)Nc2ccc3c(c2)CCC3)cc1	-3.7	-0.1	-19.3	-0.8	-56.2
CC(=O)c1cccc(Nc2ccc(-c3ccccc3F)nn2)c1	12.8	10.2	71.8	5.3	.
c1ccc2c(Nc3nnc(-c4ccncc4)s3)cccc2c1	62.8*	.	?	3.2	55.0*
Cc1ccc2nc(SCC(=O)NCc3ccco3)[nH]c2c1	76.6*	.	-1.1	1.3	.
O=C(CCC1CCCCC1)Nc1ccccc1-c1ccccc1	-1.3	-5.3	-4.8	-0.9	-2.4
Cc1ccsc1/C=N/N1CCN(c2ccccn2)CC1	-5.4	12.5	.	3.4	.
SMILES	AHR activator	Wnt act	MITF TRPM1 HTS	GAA850 FXN act	esBAF inh
Clc1nc2ccccc2cc1-c1nnn(-c2ccccc2)n1	26.2	27.0	.	5.0	61.6*
C[C@H]1CN([C@@H](C)CO)C(=O)c2cc(C3=CCCCC3)cnc2O[C@@H]1CN(C)C(=O)CN1CCOCC1	.	.	.	.	1.9
CCOc1ccccc1NC(=O)C1CCCC1	.	-1.2	.	0.4	-6.6
Cc1nnc(NC(=O)c2ccco2)s1	-0.4	-2.7	0.9	2.0	5.6
CCCNC(=O)N1[C@H](CNC(=O)CC)[C@H](c2ccc(C3=CCCC3)cc2)[C@@H]1CO	.	.	.	.	-0.4
Cc1c(CN(C)Cc2cn(C)nc2-c2ccccc2F)[nH]c2ccccc12	48.0*	1.2	11.2	1.6	-4.3
C[C@@H]1CN([C@H](C)CO)C(=O)c2cc(NC(=O)Cn3cnnn3)ccc2O[C@@H]1CN(C)S(=O)(=O)c1cn(C)cn1	.	.	.	.	-3.5
Cc1ccc(-c2nnc(-c3ccc4c(c3)OCO4)o2)cc1	78.6*	11.8	74.6	6.3	-9.8
Cn1cccc1-c1nc2ccc(NC(=O)c3cccs3)cc2[nH]1	-9.1	21.6	55.2	3.3	64.4*
Cc1nc2nc(SCC(=O)C(C)(C)C)[nH]c2cc1Br	47.4*	.	11.1	3.1	19.2
O=C(C1CC1)N1CCN(S(=O)(=O)c2ccc3c(c2)OCCO3)CC1	55.0*	-0.6	8.2	3.4	-6.5
Cc1[nH]c2ccccc2c1C(=O)CSc1ccccn1	53.4*	3.2	17.3	3.2	27.0
Cn1c(N)c(-c2nc3cccnc3n2C)sc1=S	51.2*	-0.9	-1.4	1.1	.
CC(=O)c1cccc(OCc2cc(C(=O)N3C[C@@H](C)O[C@@H](C)C3)no2)c1	4.2	21.3	68.8	2.8	64.9*
O=C(NCCOc1ccccc1F)C1CC(=O)N(Cc2ccccc2)C1 (configuration not stated)	0.0	34.4*	1.4	0.9	-12.2
COc1ccc(C(=O)Nc2ccccc2C(N)=O)cc1	9.4	.	83.0*	3.7	33.1
C[C@H]1CN([C@@H](C)CO)C(=O)Cc2cc(NC(=O)Nc3ccc(F)cc3)ccc2O[C@@H]1CN(C)S(=O)(=O)c1ccccc1	.	.	.	.	0.7
O=C(C[C@H]1CC[C@H](NC(=O)c2ccncc2)[C@H](CO)O1)NCC1CCCCC1	.	.	.	.	3.3
CCOc1ccc(Nc2c3ccccc3nc3ccccc23)cc1	13.2	2.2	-14.3	-4.6	-15.0
Cc1ccc(S(=O)(=O)N(C)C[C@H]2OCCCC[C@@H](C)Oc3ccc(NS(=O)(=O)c4cn(C)cn4)cc3C(=O)N([C@@H](C)CO)C[C@@H]2C)cc1	.	.	.	.	-1.7
Cc1cc(C2=CC(=O)C[C@H](c3ccc4c(c3)OCO4)C2)ccc1F	79.0*	-0.3	4.3	2.5	8.4
COc1ccccc1N1CCN(C(=O)c2ccc(-c3nc4ccccc4s3)o2)CC1	25.1	-2.5	38.1	0.5	23.6
CCOC(=O)c1ccc2[nH]c3c(c2c1)CCCC3	1.8	19.8	63.3	4.6	66.0*
CC(=O)c1nc2ccccc2n1CCc1ccccc1	55.3*	-0.7	-1.3	1.6	-6.7
O=C(Nc1ccccc1)OCc1cc(-c2ccccc2Cl)on1	-7.5	.	65.2	5.6	49.7*
SMILES	AHR activator	Wnt act	MITF TRPM1 HTS	GAA850 FXN act	esBAF inh
Cc1cccc(N2C(=O)CC(N(O)c3ccccc3)C2=O)c1 (configuration not stated)	12.1	13.7	.	0.1	60.9*
CO[C@H]1CN(C)C(=O)c2cc(NC(=O)Cc3ccccc3)ccc2OC[C@@H](C)N(CC2CC2)C[C@@H]1C	.	.	.	.	0.3
COc1ccc(CN(C)C(C)C(=O)Nc2ccc(S(=O)(=O)N3CCOCC3)cc2)c(OC)c1 (configuration not stated)	-0.3	-0.8	-0.4	1.6	.
COc1ccc(NC(=O)Cc2ccccc2F)cc1S(=O)(=O)N1CCCCC1	1.5	4.2	2.5	-0.8	44.6*
COc1ccccc1NC(=O)C1=C(C)NC(=O)NC1c1ccccc1[N+](=O)[O-] (configuration not stated)	70.5*	0.1	-11.6	1.6	.
CCCNC(=O)C[C@H]1CC[C@@H]2[C@H](COC[C@H](O)CN2Cc2cccc(F)c2)O1	.	.	.	.	-3.8
